# Measured values taken from paper PMC4552634, “A New Set of Chemical Starting Points with Plasmodium falciparum Transmission-Blocking Potential for Antimalarial Drug Discovery” (PLoS ONE, 2015).
# Among all 13,000 compounds or so, about 3,200 (25%) showed an effect of 50% or more. The list shows a part of the results.
# System: P. falciparum stage V gametocytes
# Parameters: BacTiter-Glo ATP luminescence viability of purified stage V gametocytes in 384-well plates, per cent inhibition versus DMSO
# Conditions: 48 h, 5 µM; inhibitor
row,SMILES,% Inhibition [%]
1,O=C(NC1CC1)c1cnc(N2CCN(Cc3ccc(Cl)cc3)CC2)c(Cl)c1 [TCMDC-134601],8.945
2,Cc1ccc(NC(=O)C(C)Sc2n[nH]c(-c3ccccc3Br)n2)cc1 (stereo not drawn) [TCMDC-125166],75.62
3,CN1CCCC(CN2CCN(Cc3ccc(-c4cccc(-c5nc6ccccc6[nH]5)c4)cc3)CC2)C1 (stereo not drawn) [TCMDC-133916],44.74
4,O=C(Nc1cccc2ccccc12)N1CCc2cc3nccc(N4CCN5CCC[C@H]5C4)c3cc21 [TCMDC-140051],-22.56
5,COc1ccc(CNCc2ccc(F)cc2)cc1-c1ccc(OC)c(S(=O)(=O)NCCN2CCCC2)c1 [TCMDC-132295],107
6,CC(C)(C)c1ccc2nc(-c3ccc(/C=C/C(=O)NCc4ccc(Cl)c(Cl)c4)cc3)[nH]c2c1 [TCMDC-140457],61.32
7,Cn1ncc2c3c(CCN4CCC(NCc5cc6c(cn5)OCC6)CC4)c(Cl)cnc3ccc21 [TCMDC-136024],-18.24
8,Cc1ccc(N2CCc3c(-c4cc5cccnc5nc4C)cc(C)nc32)c(Cl)c1 [TCMDC-136379],19.51
9,CC1(C)N=C(N)N=C(N)N1c1ccccc1 [TCMDC-123984],-31.19
10,Cc1nc(-c2cccc(C(=O)NC3CCC(CCN4CCc5ccc(-c6cccnc6)cc5CC4)CC3)c2)no1 (stereo not drawn) [TCMDC-140228],-46.69
11,O=C(NC1CCN(CCN2CCC(c3c[nH]c4ccccc34)CC2)CC1)c1ccc(-c2ccc(C(F)(F)F)cc2)cc1 [TCMDC-138845],66.39
12,Cc1cc(C)cc(N2C(N)=NC(N)=NC2(C)C)c1 [TCMDC-137927],10.77
13,CC(C)COc1ccc(Cl)cc1Cc1nc(-c2nc3ccc(CN(C)C)cc3[nH]2)co1 [TCMDC-136809],-8.138
14,Fc1ccc2nc(-c3cccc(-c4cccc(CNCc5ccccc5)c4)c3)[nH]c2c1 [TCMDC-132699],-56.67
15,COC(=O)C(Cc1ccccc1)NC(=O)NC1CCN(c2ccnc(Nc3ccc(F)cc3)n2)C1 (stereo not drawn) [TCMDC-133597],34.56
16,CN1CCCc2ccc(NC(=O)C=Cc3ccc(-c4ccc(F)cc4F)o3)cc2C1 [TCMDC-134124],39.53
17,Cc1oc(-c2cccc(Oc3ccccc3)c2)nc1CN(Cc1cnn(C)c1)C(C)C [TCMDC-124609],-17.42
18,CCN(CCO)CCCC(C)Nc1ccnc2cc(Cl)ccc12 (stereo not drawn) [TCMDC-123987],30.66
19,Cc1cnc2ccc(NS(=O)(=O)c3sc4ccc(Cl)cc4c3C)cc2c1N1CCNCC1 [TCMDC-139547],29.85
20,Cc1nc2ccc3nc(NC(=O)c4ccno4)sc3c2s1 [TCMDC-124989],-34.07
21,FC(F)(F)c1ccc2nc(-c3cccc(-c4cccc(CNCCc5ccncc5)c4)c3)[nH]c2c1 [TCMDC-132847],78.26
22,Cc1cc(-c2cccc(CNC3CCN(C)CC3)c2)ccc1S(=O)(=O)NCc1ccccc1 [TCMDC-132379],41.73
23,O=C(/C=C/c1ccc(Cl)c(Cl)c1)NCCCCCN1CCN(C(=O)Nc2ccc(C(F)(F)F)cc2)CC1 [TCMDC-135734],-55.55

row,SMILES,% Inhibition [%]
1,CC1CN(c2cnn(C/C=C/c3ccc(NC(=O)c4ccc5nonc5c4)cc3)c(=O)c2Cl)CC(C)N1 (stereo not drawn) [TCMDC-132468],104.2
2,CCCCCCN1CCCN(Cc2cccc(C(=O)Nc3ccc(C(C)(C)C)cc3)c2)CC1 [TCMDC-135993],-6.517
3,O=C(NCCc1ccc(O)cc1)n1c2ccccc2c2ccccc21 [TCMDC-138166],-0.5781
4,CCCCN1CCN(Cc2cccc(NC(=O)c3ccc(Cl)c(Cl)c3)c2)CC1 [TCMDC-134615],-27.06
5,COc1cc2nc(N3CCC(CNC(=O)/C=C/c4cccc(C)c4)CC3)nc(N)c2cc1OC [TCMDC-138156],-2.985
6,Cn1cncc1CCN(Cc1ccc(-c2ccc(C(F)(F)F)cc2)cc1)C(=O)Cn1c(CCc2cccc(F)c2F)cc(=O)c2cccnc21 [TCMDC-141455],99.09
7,COc1cc(CNCCCCCCNCc2cc(OC)c(OC)c3ccccc23)c2ccccc2c1OC [TCMDC-137981],104.3
8,CN1CCN(c2ccc(Nc3ncc(C#N)c(Nc4ccccc4C(N)=O)n3)cc2)CC1 [TCMDC-134116],-62.53
9,COC(=O)c1cccc(CNCc2cccc(-c3cccc(-c4nc5cccc(C)c5[nH]4)c3)c2)c1.O=C(O)C(F)(F)F [TCMDC-132946],7.725
10,O=C(Nc1cccc(F)c1)N1CCC(CN2CCOC(c3ccccc3)(c3ccccc3)C2)CC1 [TCMDC-136345],66.91
11,COc1ccc(-c2nc(NC(=O)Cc3ccc4c(c3)OCCO4)sc2C)cc1 [TCMDC-124374],41.12
12,O=S(=O)(Nc1ccc(CCN2CCC(N3CCCCC3)CC2)cc1)c1ccc2ccccc2c1 [TCMDC-134079],52.17
13,CCc1sc(N2CCC(C)CC2)nc1C(=O)Nc1ccc(F)cc1C(F)(F)F [TCMDC-134663],-1.278
14,COc1cc2nc(N3CCC(CNC(=O)c4ccc(-c5ccc(-c6noc(C)n6)cc5C)cc4)CC3)nc(N)c2cc1OC [TCMDC-138155],105.9
15,Cc1cc(N)ncc1-c1ccc(NC(=O)Nc2cc(C(F)(F)F)ccc2F)cc1 [TCMDC-133438],25.29
16,Cc1ccc2ncc(Cl)c(CCN3CCC(NCc4ccc5c(n4)NC(=O)CS5)CC3)c2n1 [TCMDC-141963],7.636
17,COc1cccc(CN2CCC(CCOC(c3ccccc3)c3ccccc3)CC2)c1O [TCMDC-136041],-8.929
18,COCCn1ccc2c3c(N)nc(N)nc3ccc21 [TCMDC-137263],12.7
19,Cc1cnc(-c2ccc(NC(=O)c3coc4ccc(N5CC(C)N(C)C(C)C5)cc34)cc2)o1 (stereo not drawn) [TCMDC-141361],27.19
20,CCOC(=O)c1sc(C(C)Nc2ccccc2)nc1-c1ccccc1 (stereo not drawn) [TCMDC-135642],18.56
21,Clc1ccc(Nc2nc(NCc3ccccc3)nc(N/N=C/c3ccccn3)n2)cc1 [TCMDC-138557],107.3
22,O=C(C1CC1)N1c2ccccc2CCc2ccccc21 [TCMDC-123880],17.87
